Shown are actives, neighbours in structure and some others; about 1.5% of the full set was active somewhere.
TLR4 MyD88 comp – blocks binding of human TLR4 to MyD88; 200,000 compounds, 0.18% hits; HeLa CL3-4 TLR4/MyD88 BLA complementation, FRET ratio; O00206+Q99836; AID 861; inhibition, % at 8.4 µM; in the data active = inhibition above about 25%;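 also: 0% = vehicle and 100% = reference inhibitor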
NOD2 RIPK2 PPI – blocks binding of human NOD2 to RIPK2 | CHO BLA complementation NOD2-RIPK2, CCF4 ratio | inhibition, % at 4.98 µM | 360,000 compounds, 0.38% hits | AID 624267; in the data active = inhibition above about 21%;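 also: 0% = vehicle only and 100% = reference blocker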
Target sequence (O43353 whole entry, looked up): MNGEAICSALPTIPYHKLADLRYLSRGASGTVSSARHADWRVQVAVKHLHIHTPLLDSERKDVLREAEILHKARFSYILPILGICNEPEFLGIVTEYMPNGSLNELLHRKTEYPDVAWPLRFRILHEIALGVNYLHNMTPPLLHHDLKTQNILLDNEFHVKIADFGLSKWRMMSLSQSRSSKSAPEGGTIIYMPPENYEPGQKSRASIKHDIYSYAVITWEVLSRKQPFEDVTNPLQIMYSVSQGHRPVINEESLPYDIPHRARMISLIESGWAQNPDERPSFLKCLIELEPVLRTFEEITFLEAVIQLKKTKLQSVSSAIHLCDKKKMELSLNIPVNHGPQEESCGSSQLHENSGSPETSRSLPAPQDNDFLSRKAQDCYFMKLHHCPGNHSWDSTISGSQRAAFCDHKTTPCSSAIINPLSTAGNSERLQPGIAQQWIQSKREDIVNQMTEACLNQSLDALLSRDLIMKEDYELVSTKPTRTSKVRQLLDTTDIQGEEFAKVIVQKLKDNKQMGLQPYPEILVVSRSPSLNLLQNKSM
TLR9-MyD88 block – blocks human TLR9 binding to MyD88; 340,000 compounds, 0.21% hits; AID 504734; CHO BLA complementation TLR9-MyD88, CCF4 FRET ratio; Q9NR96+Q99836; inhibition, % at 4.98 µM;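 active = inhibition above the mean over all tested compounds plus 3 SD, cut at about 21% in these data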;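 also: 0% = DMSO only wells and 100% = clavulanate BLA inhibitor control wells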
Myeloid diff MLP – promotes myeloid progenitor differentiation; 360,000 compounds, 1% hits; ER-HoxA9 myeloid progenitors, lysozyme-GFP differentiation, flow cytometry; calls only at 10 µM; AID 624256;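 active = normalized GFP-positive differentiation at or above the plate's own cutoff, the solvent-only control mean plus 3 SD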;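 also: cells exposed to compound for four days before flow analysis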
Myeloid diff CP1 – myeloid differentiation induction; shares compounds with Myeloid diff MLP; 2,300 compounds, 2% hits; ER-HoxA9 myeloid progenitors, GFP/Mac1 double-positive flow; calls only; AID 651706;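 active = share of green or green-and-red cells above 9 and 9% in run 1 or 4 and 3% in run 2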
GFP autofluor – counter-screen for myeloid differentiation promoters: compound fluorescence; shares compounds with Myeloid diff MLP; ER-HoxA9 myeloid progenitors, no estrogen, GFP autofluorescence flow cytometry; vehicle wells 0%, positive control 100%; fluorescence response, % (test concentration not listed); 2,300 compounds, 7.4% hits;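 active = over 5% cells positive for green fluorescent reporter, or over 2% positive for both it and APC stain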;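 also: range taken on the double positive population between DMSO and positive control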
Starred values were filed as active, the others as inactive; i = inactive; ? = inconclusive; . = not tested or not shown; + = active, no number; ! = a repeat was not active.

SMILES | TLR4 MyD88 comp | NOD2 RIPK2 PPI | TLR9-MyD88 block | Myeloid diff MLP | Myeloid diff CP1 | GFP autofluor
COC(=O)c1ccc2nc(-c3cccc(Cl)c3)c(Cc3ccsc3)n2c1 | . | -1 | . | i | . | .
Cc1csc(=O)n1CC(=O)OCC(=O)NNC(=O)c1ccc([N+](=O)[O-])cc1 | . | -11 | 4 | + | i | 0
COc1ccc(-c2nc(CN3CCC(C(=O)N4CCc5ccccc54)CC3)c(C)o2)cc1OC | 5 | 11 | -7 | i | i | 1
Cc1cc(N2O[C@H]3C=C[C@@H]2C3)no1 | . | -3 | -1 | i | . | .
Cc1ccc(NC(=O)CSc2nnc(NC3CC3)s2)cc1S(=O)(=O)N1CCOCC1 | . | 1 | -7 | i | . | .
COc1ccc(-c2n[nH]c(=S)n2-c2cc(OC)ccc2OC)cc1 | . | 5 | -5 | i | . | .
O=C(NCC1CCCO1)C(c1ccc(F)cc1)N(C(=O)Cn1nnc(-c2ccc(F)cc2)n1)c1cccc(O)c1 (stereo not given) | -7 | -13 | 5 | i | i | 0
CCc1ccc2c(c1)cc(CN(C(=S)Nc1ccccc1)C1CC1)c1nnnn12 | 5 | -3 | -4 | i | . | .
COc1ccc(Cn2nnnc2C(c2cccnc2)N2CCN(c3ccc(O)cc3)CC2)cc1 (stereo not given) | -4 | -14 | -8 | i | i | 5
COc1cccc(N=C(N)N=C(N)N)c1 | . | -24 | 8 | + | i | 0
COc1ccc(/C=C\C(=O)c2c(O)ccc3c(C)cc(=O)oc23)cc1OC | 9 | -5 | -6 | i | i | 0
Cc1cc2nc(-c3ccccc3)c(Cc3cccc(Cl)c3)n2c(C)c1Br | . | -1 | . | i | . | .
O=C(C[C@H]1CC[C@H]2[C@@H](COC[C@H](O)CN2Cc2ccccc2)O1)NCCCN1CCOCC1 | . | -4 | . | i | . | .
CN1CCN(c2ccc(-c3cc(NC=O)c4ncc(-c5ccc(F)c(Cl)c5)n4c3)cc2)CC1 | . | 3 | . | + | i | 1
CC(C)(C)OC(=O)Nc1ccccc1-n1nnnc1C(C(=O)c1ccc(F)cc1)N1CCOCC1 (stereo not given) | . | 3 | . | i | . | .
COc1ccc(-c2coc3c(C(=O)NCC4CC4)cccc23)c(C)c1 | . | 4 | . | i | . | .
O=C(COC(=O)c1cnccn1)c1ccc2ccccc2c1 | 5 | -4 | 2 | i | i | 0
CCCCCCc1cc2cc(S(=O)(=O)c3ccc(Cl)cc3)c(=O)oc2cc1O | 1 | -12 | -2 | i | . | .
CCN(CC)CCOC(=O)c1ccc(N/C=C(/C#N)c2nc(-c3ccc(OC)cc3)cs2)cc1 | . | 1 | 1 | i | i | 1
Nc1ccc(S(=O)(=O)Nc2nccc(/C=C/c3cccc(Br)c3)n2)cc1 | . | -5 | 7 | + | i | 0
CCCCNC(=O)C1C(c2ccccc2)=Nc2ccccc2N1C(=O)c1ccc(C)cc1 (stereo not given) | . | -8 | . | i | . | .
O=C(COC(=O)c1cccc2c1C(=O)c1ccccc1C2=O)NC1CCCCC1 | 11 | -4 | 0 | i | . | .
CCC(CC)C(=O)N(C)c1c(C)nc2c(OCc3ccc(Cl)cc3Cl)cccn12 | . | -2 | . | i | . | .
CN(C)S(=O)(=O)c1cccc(NC(=O)c2cccc(NS(=O)(=O)c3ccccc3)c2)c1 | . | -1 | -1 | i | . | .
O=C(NCCCNCc1ccccc1)c1ccccn1 | -16 | 4 | -8 | +! | i | 0
SMILES | TLR4 MyD88 comp | NOD2 RIPK2 PPI | TLR9-MyD88 block | Myeloid diff MLP | Myeloid diff CP1 | GFP autofluor
Cn1nnnc1Sc1ncnc2scc(-c3ccc(Cl)cc3)c12 | . | 5 | 5 | i | . | .
CCOC(=O)C1=C[C@@H](C(C)(C)C)N(S(=O)(=O)c2ccc(C)cc2)[C@H]1c1ccc(Cl)c(Cl)c1 | . | -2 | . | i | . | .
COc1ccc2cc(C(C)c3nc4ccccc4c(=O)n3N)ccc2c1 (stereo not given) | -5 | -8 | -11 | + | i | 0
CCOC(=O)C1CCN(C(=O)c2cc3c(-c4ccc(OC)c(OC)c4)nn(C)c3s2)CC1 | 9 | -11 | 13 | i | . | .
CC1ON=C(c2ccccn2)N(Cc2ccc3c(c2)OCO3)C1=O (stereo not given) | . | 4 | . | i | . | .
C[C@@H]1CCCCO[C@H](CN(C)C(=O)C2CCCCC2)[C@@H](C)CN([C@H](C)CO)C(=O)c2cc(N(C)C)ccc2O1 | . | -4 | -8 | i | i | 0
Cc1ccc(C)c(C(O)c2ncc(-c3cccc(C(F)(F)F)c3)[nH]2)c1 (stereo not given) | . | 2 | . | i | . | .
COc1ccccc1N1C(=O)CC(N(O)c2ccccc2)C1=O (stereo not given) | . | -2 | 1 | i | . | .
COc1ccc(CNC(=O)c2ccc(-n3ccnc3)c3ccoc23)cc1OC | . | 7 | . | i | . | .
O=C(C[n+]1cccc2ccccc21)c1ccc(Br)cc1 | . | 8 | 1 | + | i | 1
COc1cc(/C=C/C(=O)OC[C@H]2O[C@H](OC3(CO)OC(CO)C(O)C3O)[C@H](O)[C@@H](O)[C@@H]2O)ccc1O (stereo not given in full) | . | -9 | -2 | i | i | 0
CCOc1cc(NC(=S)NCC2CCCO2)c(OCC)cc1NC(=O)c1ccc(OC)cc1 (stereo not given) | 2 | 4 | -7 | i | . | .
CCc1cn(C2CC(O)C(CO)O2)c(=O)[nH]c1=O (stereo not given) | . | -6 | -5 | + | i | 0
COc1ccccc1/C=C/C=C1\Oc2c(ccc(O)c2CN2CCN(CCO)CC2)C1=O | 12 | 16 | 12 | i | i | 0
O=C(c1ccoc1)N1CCN(c2cc(-c3cccnc3)nc3cc(-c4cccc(Cl)c4)nn23)CC1 | . | -2 | 0 | i | . | .
O=C(NCC1CCCCC1)c1csc([C@@H]2C[C@H](O)[C@@H](CO)O2)n1 | . | -10 | . | i | . | .
Cc1c(NC(=O)C2CCCN2S(=O)(=O)c2cccc3nsnc23)cccc1C(=O)O (stereo not given) | -2 | -5 | 12 | + | i | 0
CCCCNC(=O)C(NC(=O)c1ccc(-c2ccccc2)cc1)C(=O)c1ccccc1 (stereo not given) | . | -17 | . | i | . | .
COc1ccc(CC(=O)Nc2ccc(S(=O)(=O)Nc3ncccn3)cc2)cc1 | 1 | -6 | 2 | + | i | 1
NC(=O)c1ccc(N2CCN(c3ccccc3F)CC2)c([N+](=O)[O-])c1 | -7 | -7 | -5 | i | i | 1
Cc1ccc(OCC(=O)OCC(=O)NC2CCS(=O)(=O)C2)cc1C (stereo not given) | . | -10 | -5 | i | . | .
O=C(Oc1c(CN2CCOCC2)cc(Cl)c2cccnc12)c1ccccc1Cl | -1 | -5 | -6 | ? | . | .
O=C(Cc1cc(=O)[nH][nH]1)N/N=C/C(Cl)=C/c1ccccc1 | 0 | 5 | -2 | i | i | 0
Cc1cc2c(cc1C)-c1nnnn1C(N1CCC(Cc3ccccc3)CC1)C(=O)N2 (stereo not given) | . | -5 | . | i | . | .
